Vif inh = HIV Vif self-association inhibitors, primary screen, imaging, HEK293T, single point | inhibition, % at 7.49 µM | HEK293T cells, Vif self-association by quenched fluorescence, 24 h | actives 0.35% (n = 340,000); in the data active means inhibition above about 50%, passing the limit was not always enough
aDG glyco act = activators of alpha-DG glycosylation, primary screen, uHTS, Pro5-aDG cells, AlphaScreen; alpha-DG glycosylation AlphaScreen (IIH6); 0% Pro5, 100% B10-LARGE cell signal; activation, % at 10 µM; actives 0.22% (n = 360,000);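 active means activation of at least 8% versus controls, or a plate z-score of at least 8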;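 further: Pro5 are CHO cells carrying HIG-tagged alpha-DG that lacks glycosylation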
ARNT TACC3 PPI = disruptors of ARNT/TACC3 protein interaction, primary screen, biochemical, AlphaScreen, single concentration. inhibition, % at 9.99 µM. Transforming acidic coiled-coil-containing protein 3 (Homo sapiens), Q9Y6A5. AID 623870, 2012. actives 0.66% (n = 390,000). AlphaScreen His-ARNT PAS-B/GST-TACC3 binding, luminescence; TACC3 fragment carries E629A point mutation;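 active means mean inhibition of replicates at least 50% and at least half of replicates each reaching 50%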;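 further: 0% = complete ARNT plus TACC3 wells and 100% = ARNT alone without TACC3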
Glyco luc inh = increase of ERlucT glycosylation luciferase signal, primary screen, N-linked glycosylation inhibitor project, D54 ERlucT cells, luminescence, set 2; D54 ERlucT glycosylation luciferase reporter, 24 h; percent of 100 nM tunicamycin response; reporter increase, % at 12.5 µM; actives 0.23% (n = 360,000);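 active means mean luciferase reporter signal, scaled so untreated is 0 and the glycosylation-blocking control 100, at or above a set limit in every replicate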;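 further: luciferase carries N-glycosylation sites so blocking glycosylation raises the light; 0% = median of neutral control wells and 100% = median of 100 nM tunicamycin wells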
Cardio protect = cardioprotection against H2O2-induced cell death, primary screen, uHTS, H9c2 cells, ATPLite luminescence. H9c2 cardiomyocytes, H2O2 injury protection, 2 h. protection from H2O2 cell death, % at 20 µM. actives 0.63% (n = 360,000);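 active means compounds giving at least 50% protection of heart cells from peroxide-induced death in the single-dose screen, raw or plate-pattern-corrected value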;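 further: 0% = DMSO wells with peroxide and 100% = DMSO wells without peroxide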
* = called active by the depositor. A selection: hits, their analogues and other compounds. The true share with any hit is near 1.7%.

Screening CCN(CC)CCOC(=O)c1ccc(N/C=C(/C#N)c2nc(-c3ccc(OC)cc3)cs2)cc1 returned Vif inh 5, aDG glyco act 1, ARNT TACC3 PPI 3, Glyco luc inh -7 and Cardio protect -4.
`CCOc1ccc(NC(=O)c2cc3c(C)nc4ccccc4c3o2)cc1` gave Vif inh 6, aDG glyco act 0, ARNT TACC3 PPI -2, Glyco luc inh 19 and Cardio protect 61*.
`Cc1ccc(C(C[N+](=O)[O-])c2c(C)[nH]n(-c3ccccc3)c2=O)cc1` (stereo not given) gave Vif inh -3, aDG glyco act 0, ARNT TACC3 PPI 51*, Glyco luc inh 2 and Cardio protect 7.
For NC(=O)c1c(NC(=O)C2COc3ccccc3O2)sc2c1CCN(Cc1ccccc1)C2 (stereo not given) the results were Vif inh 110*, aDG glyco act 0, ARNT TACC3 PPI -6, Glyco luc inh 1 and Cardio protect -2.
`N#CC1(NC(=O)COC(=O)Cn2[nH]c(=O)c3ccccc3c2=O)CCCCC1` gave Vif inh -7, aDG glyco act 0, ARNT TACC3 PPI -3, Glyco luc inh 1 and Cardio protect 74*.
For Cc1ccc(N(CC(=O)NC(C)c2ccccc2)S(=O)(=O)c2c(C)noc2C)cc1 (stereo not given) the results were Vif inh -7, aDG glyco act 0, ARNT TACC3 PPI -3, Glyco luc inh 0 and Cardio protect -3.
Screening O=C(NC1CCCC1)N[C@@H]1CC[C@H](CC(=O)N2CCOCC2)O[C@H]1CO returned ARNT TACC3 PPI -6.
`CC(C)NC(=O)N(C)C[C@@H]1Oc2ccc(NC(=O)NC3CCCCC3)cc2C(=O)N([C@H](C)CO)C[C@H]1C` gave ARNT TACC3 PPI -8.
O=C(CN1CCCCCCC1)N/N=C/c1ccc([N+](=O)[O-])o1 was read as Vif inh 6, aDG glyco act 2, ARNT TACC3 PPI 8, Glyco luc inh 22 and Cardio protect -2.
C[C@@H]1CN([C@H](C)CO)C(=O)c2cc(C#CCc3ccccc3)cnc2O[C@@H]1CN(C)C(=O)C1CCOCC1 was read as ARNT TACC3 PPI 0.
For C[C@@H]1CN([C@H](C)CO)C(=O)Cc2cc(NC(=O)Cc3ccccc3)ccc2O[C@@H]1CN(C)Cc1ccc(Cl)c(Cl)c1 the results were ARNT TACC3 PPI 33.
For COc1cc(NC(=O)c2ccco2)c(OC)cc1NC(=O)Nc1cccc(Cl)c1 the results were Vif inh -6, aDG glyco act 0, ARNT TACC3 PPI -9, Glyco luc inh -2 and Cardio protect 65*.
`C=CCn1c(COc2ccccc2)nnc1SC(C)C(=O)N/N=C/c1cc(Cl)ccc1O` (stereo not given) gave Vif inh 6, aDG glyco act 1, ARNT TACC3 PPI -2, Glyco luc inh -6 and Cardio protect 67*.
CCOc1ccc(/C=C/C(=O)c2ccccc2)cc1OC was read as Vif inh 3, aDG glyco act 0, ARNT TACC3 PPI 2, Glyco luc inh 26* and Cardio protect 7.
For COCCCNC(=S)Nc1cc(C)c(C)cc1C the results were Vif inh -2, aDG glyco act 0, ARNT TACC3 PPI 2, Glyco luc inh -1 and Cardio protect -8.
COc1ccc(CN(C)C[C@H]2OCCCC[C@H](C)Oc3ccc(NS(=O)(=O)c4c(C)noc4C)cc3C(=O)N([C@@H](C)CO)C[C@@H]2C)cc1 was read as ARNT TACC3 PPI 3.
`O=C(NCc1cccnc1)NC1(C(F)(F)F)Oc2ccc(Cl)cc2O1` (stereo not given) gave Vif inh 137*, aDG glyco act 0, ARNT TACC3 PPI -7, Glyco luc inh -9 and Cardio protect 58*.
Screening COc1ccc(-n2c(SCC(=O)N3CCCCC3)nc3ccccc3c2=O)cc1 returned Vif inh 9, aDG glyco act 0, ARNT TACC3 PPI -1, Glyco luc inh 1 and Cardio protect 0.
`COC(=O)Cc1n[nH]c(=O)c2ccccc12` gave Vif inh 3, aDG glyco act 0, ARNT TACC3 PPI -40, Glyco luc inh 0 and Cardio protect 59*.
Brc1ccc(-c2cn3c(n2)CCc2ccc4cccnc4c2-3)cc1 was read as Vif inh 1, aDG glyco act 0, ARNT TACC3 PPI 47*, Glyco luc inh 0 and Cardio protect 13.
